The campaign covered roughly 5,500 compounds. About 2,000 (36%) were called active. About 18% were inconclusive and are not listed. Cut-off read from the data, not from the text of the source: active = normalized growth mostly below about 0.91 (no sharp cut-off); inconclusive = no clear call, values can overlap the other calls; inactive = mostly above about 0.92. The list shows a part of the results.
Test: chemical genetic growth profiling, strain panel (AID 1159580);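 note: tested at 20 µM; growth read once vehicle control cultures reached saturation at 30 °C; 1 = growth at the plate median or of vehicle wells; lower values mean less growth of the strain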
Conditions: growth OD

Measured: normalized growth

C=CCc1ccc2c(c1)OCO2
inactive: S. cerevisiae deletion strains, locus YJR043C, strain POL32, active compounds read low 1.02 | S. cerevisiae deletion strains, locus YJR066W, strain TOR1, active compounds read low 0.928 | S. cerevisiae deletion strains, locus YJR075W, strain HOC1, active compounds read low 1.03 | S. cerevisiae deletion strains, locus YKL009W, strain mrt4, active compounds read low 0.979 | S. cerevisiae deletion strains, locus YKL068W, active compounds read low 0.987 | S. cerevisiae deletion strains, locus YKL085W, strain MDH1 (second series), active compounds read low 1.01 | S. cerevisiae deletion strains, locus YKL085W, strain MDH1, active compounds read low 1.01 | S. cerevisiae deletion strains, locus YKL160W, strain elf1, active compounds read low 0.994 | S. cerevisiae deletion strains, locus YKL190W, strain CNB1, active compounds read low 1.01 | S. cerevisiae deletion strains, locus YKR001C, strain vps1, active compounds read low 0.965 | S. cerevisiae deletion strains, locus YKR026C, strain gcn3, active compounds read low 1.03 | S. cerevisiae deletion strains, locus YKR091W, strain srl3, active compounds read low 1.02 | S. cerevisiae deletion strains, locus YLL001W, strain dnm1, active compounds read low 1.05 | S. cerevisiae deletion strains, locus YLL026W, active compounds read low 1.01 | S. cerevisiae deletion strains, locus YLL041C, strain sdh2, active compounds read low 1.02 | S. cerevisiae deletion strains, locus YLR027C, strain aat2, active compounds read low 1 | S. cerevisiae deletion strains, locus YLR039C, strain RIC1, active compounds read low 0.891 | S. cerevisiae deletion strains, locus YLR058C, strain SHM2, active compounds read low 1.01 | S. cerevisiae deletion strains, locus YLR102C, strain apc9, active compounds read low 0.993 | S. cerevisiae deletion strains, locus YLR113W, strain HOG1, active compounds read low 1.03 | S. cerevisiae deletion strains, locus YLR221C, strain rsa3, active compounds read low 1.06 | S. cerevisiae deletion strains, locus YLR258W, strain gsy2, active compounds read low 1.02 | S. cerevisiae deletion strains, locus YLR262C, strain YPT6 (second series), active compounds read low 1.03 | S. cerevisiae deletion strains, locus YLR262C, strain YPT6, active compounds read low 0.909 | S. cerevisiae deletion strains, locus YLR268W, strain sec22, active compounds read low 0.987 | S. cerevisiae deletion strains, locus YLR320W, strain mms22, active compounds read low 1.04 | S. cerevisiae deletion strains, locus YLR330W, strain CHS5, active compounds read low 1 | S. cerevisiae deletion strains, locus YLR342W, strain FKS1 (second series), active compounds read low 1.01 | S. cerevisiae deletion strains, locus YLR342W, strain FKS1, active compounds read low 1.02 | S. cerevisiae deletion strains, locus YLR357W, strain rsc2, active compounds read low 1.13 | S. cerevisiae deletion strains, locus YLR370C, strain arc18, active compounds read low 1.04 | S. cerevisiae deletion strains, locus YLR371W, strain rom2, active compounds read low 0.984 | S. cerevisiae deletion strains, locus YLR384C, strain iki3, active compounds read low 1.03 | S. cerevisiae deletion strains, locus YLR418C, strain cdc73, active compounds read low 1.01 | S. cerevisiae deletion strains, locus YML016C, strain PPZ1, active compounds read low 1.01 | S. cerevisiae deletion strains, locus YML032C, strain rad52, active compounds read low 0.996 | S. cerevisiae deletion strains, locus YML120C, strain ndi1, active compounds read low 1.05 | S. cerevisiae deletion strains, locus YML124C, strain tub3, active compounds read low 0.995 | S. cerevisiae deletion strains, locus YMR058W, strain fet3, active compounds read low 1.04 | S. cerevisiae deletion strains, locus YMR078C, strain ctf18, active compounds read low 0.985 | S. cerevisiae deletion strains, locus YMR125W, strain sto1, active compounds read low 1.08 | S. cerevisiae deletion strains, locus YMR129W, active compounds read low 1.03 | S. cerevisiae deletion strains, locus YMR205C, strain PFK2, active compounds read low 1 | S. cerevisiae deletion strains, locus YMR223W, strain ubp8, active compounds read low 1 | S. cerevisiae deletion strains, locus YMR231W, strain pep5, active compounds read low 1.02 | S. cerevisiae deletion strains, locus YMR263W, strain SAP30, active compounds read low 1 | S. cerevisiae deletion strains, locus YMR307W, strain GAS1, active compounds read low 0.995 | S. cerevisiae deletion strains, locus YNL067W, strain RPL9B, active compounds read low 0.998 | S. cerevisiae deletion strains, locus YNL071W, strain lat1, active compounds read low 1.03 | S. cerevisiae deletion strains, locus YNL183C, strain NPR1, active compounds read low 0.97 | S. cerevisiae deletion strains, locus YNL209W, strain ssb2, active compounds read low 1.02 | S. cerevisiae deletion strains, locus YNL233W, strain BNI4, active compounds read low 1 | S. cerevisiae deletion strains, locus YNL248C, strain rpa49, active compounds read low 1.04 | S. cerevisiae deletion strains, locus YNL250W, strain rad50, active compounds read low 1.01 | S. cerevisiae deletion strains, locus YNL271C, strain bni1, active compounds read low 0.978 | S. cerevisiae deletion strains, locus YNL298W, strain CLA4, active compounds read low 0.995 | S. cerevisiae deletion strains, locus YNL307C, strain MCK1, active compounds read low 0.989 | S. cerevisiae deletion strains, locus YNL322C, strain KRE1 (second series), active compounds read low 1.02 | S. cerevisiae deletion strains, locus YNR049C, strain mso1, active compounds read low 1.02 | S. cerevisiae deletion strains, locus YNR052C, strain pop2, active compounds read low 0.997 | S. cerevisiae deletion strains, locus YOL012C, strain htz1 0.985 | S. cerevisiae deletion strains, locus YOL147C, strain pex11, active compounds read low 0.987 | S. cerevisiae deletion strains, locus YOR001W, strain rrp6, active compounds read low 1 | S. cerevisiae deletion strains, locus YOR061W, strain CKA2, active compounds read low 1.01 | S. cerevisiae deletion strains, locus YOR069W, strain VPS5, active compounds read low 1.01 | S. cerevisiae deletion strains, locus YOR070C, strain gyp1, active compounds read low 1.01 | S. cerevisiae deletion strains, locus YOR080W, strain dia2, active compounds read low 1.03 | S. cerevisiae deletion strains, locus YOR083W, strain WHI5, active compounds read low 1 | S. cerevisiae deletion strains, locus YOR106W, strain vam3, active compounds read low 1.04 | S. cerevisiae deletion strains, locus YOR136W, strain idh2, active compounds read low 0.987 | S. cerevisiae deletion strains, locus YOR144C, strain elg1, active compounds read low 0.988 | S. cerevisiae deletion strains, locus YOR184W, strain ser1, active compounds read low 0.99 | S. cerevisiae deletion strains, locus YOR231W, strain MKK1, active compounds read low 0.99 | S. cerevisiae deletion strains, locus YOR265W, strain rbl2, active compounds read low 1.01 | S. cerevisiae deletion strains, locus YOR270C, strain vph1, active compounds read low 1.07 | S. cerevisiae deletion strains, locus YOR290C, strain snf2, active compounds read low 1.07 | S. cerevisiae deletion strains, locus YOR316C, strain cot1, active compounds read low 0.99 | S. cerevisiae deletion strains, locus YPL051W, strain arl3, active compounds read low 1 | S. cerevisiae deletion strains, locus YPL078C, strain atp4, active compounds read low 1.01 | S. cerevisiae deletion strains, locus YPL106C, strain sse1, active compounds read low 1.03 | S. cerevisiae deletion strains, locus YPL240C, strain hsp82, active compounds read low 1.02 | S. cerevisiae deletion strains, locus YPL256C, strain CLN2, active compounds read low 0.966 | S. cerevisiae deletion strains, locus YPR119W, strain clb2, active compounds read low 0.982 | S. cerevisiae deletion strains, locus YPR141C, strain kar3, active compounds read low 0.976 | S. cerevisiae deletion strains, locus YPR163C, strain tif3, active compounds read low 0.989 | S. cerevisiae deletion strains, locus YPR167C, strain met16, active compounds read low 0.991 | S. cerevisiae deletion strains, strain wtn01, active compounds read low 1.01 | S. cerevisiae strains, strain wild type, active compounds read low 1.01

Reference: PubChem BioAssay AID1159580 (chemical genetic matrix, 2015)
